Shown are actives, neighbours in structure and some others; about 2.4% of the full set was active somewhere.
POLI inh: inhibitors of human DNA polymerase iota; Q9UNA4; Pol iota fluorescent replication assay, 10 min; Potency, µM (doses to about 115 µM), hits mostly inhibitors; actives 1% (n = 390,000); AID 588590
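Pol iota at 10 nM preincubated 15 min with compounds at room temperature; reaction started with fluorescent substrate, 50 nM final. Fluorescence read kinetically at 0 and 10 min; buffer-only wells as negative control.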
Pol kappa inh-1: DNA polymerase kappa (human) inhibition. Q9UBT6. purified Pol kappa, fluorescent DNA synthesis assay, 10 min. actives 0.53% (n = 400,000). Potency, µM (series often up to 107 µM), hits mostly inhibitors
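Pol kappa 10 nM + cpd, 15 min RT; start w/ substrate 50 nM final; fluorescence kinetic read, 0 and 10 min. Neg ctrl: buffer, no enzyme.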
FEN1 inh: human FEN1 inhibition; P39748; Recombinant FEN1 flap cleavage, fluorescence, 15 min; Potency, µM (doses to about 114 µM), hits mostly inhibitors; actives 0.35% (n = 390,000); further: nearly all actives have a fitted effect of over 65% in size
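With each library titrated from low to high concentration, compounds met 10 nM FEN1 for 15 min at room temperature before 50 nM substrate was added; readings at 0 and 15 min fed four-parameter Hill curve fits.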
POLB inh: inhibitors of human DNA polymerase beta; P06746; Pol beta primer extension/strand displacement, fluorescence kinetic; Potency, µM (doses to about 114 µM), usual class: inhibitors; actives 1.3% (n = 340,000)
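10 nM enzyme + cpd, 15 min RT; start with substrate 50 nM final; read 0 min and after 10 min RT. Corrected, normalized data; 4-parameter Hill curve fit.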
TDP1 block: inhibitors of human tyrosyl-DNA phosphodiesterase TDP1 | recombinant TDP1, AlphaScreen DNA substrate cleavage | Q9NUW8 | AID 485290 | Potency, µM (titrated, usually from 130 µM), most hits filed as inhibitors | actives 0.28% (n = 350,000); further: nearly all actives have a fitted effect of over 40% in size
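E. coli-derived human Tdp1, 1 nM final. Cpd preinc 15 min RT; substrate 15 nM final, 5 min RT; AS bead mix 10 ug/ml final, 10 min RT. Signal loss = tyrosine-FITC cleavage. No-enzyme wells = max signal.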
Pol eta inh-1: inhibitors of human DNA polymerase eta; Q9Y253; Potency, µM (titrated, usually from 114 µM), most hits filed as inhibitors; recombinant Pol eta, fluorescent DNA replication assay; actives 1.2% (n = 390,000)
Target sequence (Q9Y253 whole entry, looked up): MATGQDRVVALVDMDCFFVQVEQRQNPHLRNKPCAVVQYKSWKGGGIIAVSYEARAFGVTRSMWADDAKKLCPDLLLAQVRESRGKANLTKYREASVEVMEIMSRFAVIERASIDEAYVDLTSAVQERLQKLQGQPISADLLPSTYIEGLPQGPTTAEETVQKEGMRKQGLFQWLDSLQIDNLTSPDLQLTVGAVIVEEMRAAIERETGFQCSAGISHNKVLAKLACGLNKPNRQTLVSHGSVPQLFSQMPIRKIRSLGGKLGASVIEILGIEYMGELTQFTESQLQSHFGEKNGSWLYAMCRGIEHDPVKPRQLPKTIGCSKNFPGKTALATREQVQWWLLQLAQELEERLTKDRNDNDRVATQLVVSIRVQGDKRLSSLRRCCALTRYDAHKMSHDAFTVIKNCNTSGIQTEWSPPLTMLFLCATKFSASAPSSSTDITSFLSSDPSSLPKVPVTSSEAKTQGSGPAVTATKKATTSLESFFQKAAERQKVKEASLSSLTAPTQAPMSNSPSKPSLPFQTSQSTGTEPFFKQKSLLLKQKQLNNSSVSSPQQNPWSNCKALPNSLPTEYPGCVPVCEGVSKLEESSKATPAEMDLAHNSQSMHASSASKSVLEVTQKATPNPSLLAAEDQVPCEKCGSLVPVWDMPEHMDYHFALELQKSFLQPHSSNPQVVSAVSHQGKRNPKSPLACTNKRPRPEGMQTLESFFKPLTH
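Pol eta (10 nM) was preincubated with compounds for 15 min at room temperature, after which fluorescent replication substrate (50 nM final) was added to start the reaction. Fluorescence was read kinetically at 0 and 10 min.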
Pol kappa inh-2: Pol kappa (human) inhibition, cherry-pick confirmation | shares compounds with Pol eta inh-1 | purified Pol-kappa, fluorescent strand-displacement substrate | Potency, µM, most hits filed as inhibitors | actives 76% (n = 920) | AID 720501
Pol eta inh-2: Pol eta (human) inhibition, cherry-pick confirmation. Pol eta primer extension, TAMRA/BHQ fluorescence, 10 min. shares compounds with Pol eta inh-1. actives 64% (n = 2,600). AID 720502. Potency, µM, most hits filed as inhibitors
Each line names hits and unclear results; the compound was inactive in the other large screens (follow-up assays come after a bar, where shown). The call rests on the fitted dose curve; in most records, active means well fitted curve in the direction sought with a large enough effect; inconclusive means small, poorly fitted or top-dose-only effect, or another doubt; inactive means no such curve, though single readings can be large; an effect the other way counts as inactive or inconclusive.

COc1cc(C2c3c([nH]c(=O)[nH]c3=O)Nc3ccc4ccccc4c32)ccc1O (stereo not given)	POLI inh inconclusive, Pol kappa inh-1 inconclusive, FEN1 inh inconclusive, POLB inh inconclusive, Pol eta inh-1 inconclusive
COc1ccc(Nc2ncc3c(n2)CCN(Cc2ccccc2C)C3)c(OC)c1	none (no result: Pol eta inh-1)
O=C1C2C3C=CC(CC3)C2C(=O)N1/N=C/c1ccc(O)c(O)c1 (stereo not given)	POLI inh inconclusive, Pol kappa inh-1 inconclusive, POLB inh inconclusive, Pol eta inh-1 3.98µM | Pol eta inh-2 inconclusive
COc1ccc(C2CC(=O)Oc3c(C(CCN4CCCC(C)C4)c4cc(OC)c(OC)c(OC)c4)c(OC)cc(OC)c32)cc1 (stereo not given)	none (no result: POLB inh, Pol eta inh-1)
Cc1cc(Nc2nc3ccccc3c3nnc(C)n23)ccc1Br	none
O=S(=O)(O)c1ccccc1	none (no result: POLI inh, Pol kappa inh-1, FEN1 inh, POLB inh, Pol eta inh-1)
COC(=O)CCC(=O)OC1(C)C(=O)C2=CN(Cc3ccc(OC)cc3)C(c3ccc(OC)cc3)=CC2=C(Br)C1=O (stereo not given)	none (no result: POLB inh)
CC1=CCC(C(=O)O)C(C(=O)Nc2ccc(-c3nc4ccc(C)cc4s3)cc2)C1 (stereo not given)	POLI inh inconclusive, Pol kappa inh-1 inconclusive, POLB inh 15.8µM, TDP1 block 25.1µM, Pol eta inh-1 44.7µM | Pol eta inh-2 inconclusive
COc1ccc(C)cc1NC(=O)CSc1nc(=O)n(Cc2cccnc2)c2c1CCC2	none
O=C(O)c1c2c(nc3ccc(S(=O)(=O)N4CCC(C(=O)NC5CCCCCC5)CC4)cc13)CCCC2	POLI inh inconclusive, Pol kappa inh-1 79.4µM, POLB inh 39.8µM, Pol eta inh-1 20µM | Pol eta inh-2 inconclusive
O=C(Nc1ccccc1F)c1cnn2c1NC(=C1CC1)C=C2C(F)F	POLI inh inconclusive (no result: POLB inh, TDP1 block, Pol eta inh-1)
Cc1ccc(Cl)c2c1N[C@@H](c1ccc(C(=O)O)cc1)[C@H]1CC=C[C@@H]21	POLI inh 32µM, Pol kappa inh-1 32µM, POLB inh 16µM, Pol eta inh-1 inconclusive (no result: TDP1 block) | Pol kappa inh-2 75 | Pol eta inh-2 inconclusive
Cc1occc1C(=O)Nc1cccc(/C=C/C(=O)O)c1	POLI inh inconclusive, Pol kappa inh-1 inconclusive, Pol eta inh-1 18µM (no result: POLB inh, TDP1 block) | Pol eta inh-2 27
O=C(CNC(=O)c1ccccc1)N/N=C/c1cc(Br)ccc1O	none
O=C(Nc1nnc(SCc2c(Cl)cccc2Cl)s1)c1ccc2ncsc2c1	POLB inh inconclusive (no result: POLI inh, Pol kappa inh-1, FEN1 inh, Pol eta inh-1)
NNc1cc([N+](=O)[O-])cc2c1C(=O)N(Cc1ccccc1)S2=O (stereo not given)	POLI inh 35µM, Pol kappa inh-1 79µM, POLB inh inconclusive, Pol eta inh-1 45µM | Pol kappa inh-2 inconclusive | Pol eta inh-2 inconclusive
COc1ccc(NC(=O)c2c(NCc3cccs3)sc3c2CCCC3)cc1	none
COc1cc(Cl)c(C)cc1NC(=O)CSc1sc2c(O)cc(=O)[nH]c2c1C#N	POLI inh inconclusive, FEN1 inh inconclusive, POLB inh inconclusive, Pol eta inh-1 28.2µM | Pol kappa inh-2 18.9 | Pol eta inh-2 60.1
CC(=O)Nc1ccc(NC(=O)CSc2nnc(NC(=O)c3ccc(Br)o3)s2)cc1	POLI inh inconclusive, POLB inh 50µM, Pol eta inh-1 14µM | Pol kappa inh-2 inconclusive | Pol eta inh-2 inconclusive
COC(=O)c1c(NC(=O)CCCC(=O)O)sc2c1CCC2	Pol eta inh-1 inconclusive | Pol eta inh-2 30
O=C(CSc1c(Cl)cccc1Cl)NC1CCCc2ccccc21 (stereo not given)	POLI inh inconclusive, POLB inh inconclusive, Pol eta inh-1 inconclusive
Cc1cc2c(SCC(=O)Nc3cccc(O)c3)ncnc2s1	POLI inh inconclusive, Pol kappa inh-1 89µM, FEN1 inh 45µM, Pol eta inh-1 22µM (no result: POLB inh, TDP1 block) | Pol kappa inh-2 21 | Pol eta inh-2 76
COc1ccc(C=NNc2ccc([N+](=O)[O-])cc2S(=O)(=O)Nc2ccccc2C(=O)O)cc1OC	FEN1 inh inconclusive, Pol eta inh-1 35µM (no result: POLB inh) | Pol eta inh-2 inconclusive
Cc1ccc([N+](=O)[O-])cc1S(=O)(=O)Nc1ccc(C(=O)N2CCN(C(=O)c3ccco3)CC2)cc1	POLI inh inconclusive, Pol kappa inh-1 inconclusive, Pol eta inh-1 22µM (no result: POLB inh, TDP1 block) | Pol eta inh-2 inconclusive
Cc1ccc(CCNC(=O)c2ccc(NC(=O)N3CCSc4ccccc43)cc2)cc1	none
Cc1cccn2c(=O)c(/C=C3\SC(=S)NC3=O)c(NCCCN3CCOCC3)nc12	none
C#Cc1ccc([C@H]2C=C(C(=O)O)O[C@@H](OCCCCO)C2)cc1	POLI inh 50µM, Pol kappa inh-1 inconclusive, Pol eta inh-1 20µM (no result: POLB inh, TDP1 block) | Pol kappa inh-2 inconclusive
COC(=O)[C@@]1(C)C=C[C@@H](Cc2ccccc2)N1C(=O)c1ccccc1	none (no result: POLI inh, Pol kappa inh-1, FEN1 inh, POLB inh, Pol eta inh-1)
CCc1ccc(-c2csc3ncn(CC)c(=O)c23)cc1	none
Cc1ccc2nc(/C(C#N)=C/c3ccc(-c4ccccc4C(=O)O)o3)[nH]c2c1	POLI inh inconclusive, Pol kappa inh-1 inconclusive, FEN1 inh inconclusive, POLB inh 22µM, Pol eta inh-1 20µM (no result: TDP1 block) | Pol kappa inh-2 inconclusive
COc1cc(NC(=O)CCc2c(C)nc3c(c(C)nn3-c3ccccc3)c2C)cc(OC)c1OC	none
CCS(=O)(=O)C1=NN2C(=N)/C(=C\c3ccc(OCCOc4cccc(OC)c4)c(OC)c3)C(=O)N=C2S1	POLI inh inconclusive, POLB inh 50µM, Pol eta inh-1 35µM (no result: TDP1 block) | Pol kappa inh-2 inconclusive | Pol eta inh-2 inconclusive
O=C(O)C1(C(=O)O)CCCC1	none (no result: POLB inh, TDP1 block)

Assay outcomes from PubChem.
